Measurements reported in PubChem BioAssay AID1159580 (chemical genetic matrix, 2015).
Values joined by “and” are separate entries in the source; they are usually repeats but may differ in a detail not shown here. Equal entries are not always repeated. About 2,000 (36%) of roughly 5,500 compounds were called active. Not shown: some 18% with an inconclusive outcome. Cut-off read from the data, not from the text of the source: active = normalized growth mostly below about 0.91 (no sharp cut-off); inconclusive = no clear call, values can overlap the other calls; inactive = mostly above about 0.92. Some of the results follow.

Test: chemical genetic growth profiling, strain panel (AID 1159580);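 note: tested at 20 µM; growth read once vehicle control cultures reached saturation at 30 °C; 1 = growth at the plate median or of vehicle wells; lower values mean less growth of the strain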
Conditions: S. cerevisiae deletion strains, growth OD

Measured: normalized growth

COc1ccc2c(c1O)-c1c(OC)c(OC)cc3c1[C@H](C2)N(C)CC3
inactive: locus YAL021C, strain ccr4, active compounds read low 0.926 | locus YAL026C, strain drs2, active compounds read low 0.985 | locus YAL030W, strain snc1, active compounds read low 0.989 | locus YBL061C, strain skt5, active compounds read low 0.99 | locus YBR009C, strain hhf1, active compounds read low 1.01 | locus YBR021W, strain FUR4, active compounds read low 1.02 | locus YBR023C, strain chs3, active compounds read low 0.988 | locus YBR171W, strain sec66, active compounds read low 0.976 | locus YBR229C, strain ROT2, active compounds read low 1 | locus YBR231C, strain swc5, active compounds read low 0.991 | locus YBR279W, strain paf1, active compounds read low 0.978 | locus YCL011C, strain gbp2, active compounds read low 0.979 | locus YCL016C, strain dcc1, active compounds read low 0.983 | locus YCL029C, strain bik1, active compounds read low 1.04 | locus YCL061C, strain MRC1, active compounds read low 0.979 | locus YCL069W, strain vba3, active compounds read low 0.981 | locus YCR088W, strain abp1, active compounds read low 0.975 | locus YDL005C, strain med2, active compounds read low 0.982 | locus YDL035C, strain GPR1, active compounds read low 1.06 | locus YDL040C, strain nat1, active compounds read low 0.982 | locus YDL074C, strain BRE1, active compounds read low 1.1 | locus YDL101C, strain DUN1, active compounds read low 1.02 | locus YDL185W, strain tfp1, active compounds read low 1.03 | locus YDL192W, strain arf1, active compounds read low 1.03 | locus YDR001C, strain nth1, active compounds read low 0.982 | locus YDR069C, strain doa4, active compounds read low 0.989 | locus YDR101C, strain arx1, active compounds read low 1.03 | locus YDR137W, strain rgp1, active compounds read low 0.983 | locus YDR150W, strain NUM1, active compounds read low 1.01 | locus YDR159W, strain sac3, active compounds read low 1 | locus YDR162C, strain NBP2, active compounds read low 1.01 | locus YDR195W, strain ref2 0.991 | locus YDR297W, strain sur2, active compounds read low 0.974 | locus YDR318W, strain mcm21, active compounds read low 1.01 | locus YDR334W, strain swr1, active compounds read low 0.951 | locus YDR335W, strain msn5, active compounds read low 0.977 | locus YDR388W, active compounds read low 1.02 | locus YDR392W, strain spt3, active compounds read low 0.931 | locus YDR502C, strain sam2, active compounds read low 1.01 | locus YEL003W, strain gim4, active compounds read low 0.982 | locus YEL037C, strain rad23, active compounds read low 0.988 | locus YEL061C, strain CIN8 (second series), active compounds read low 0.987 | locus YEL061C, strain CIN8, active compounds read low 1.02 | locus YER015W, strain faa2, active compounds read low 0.991 | locus YER016W, strain bim1, active compounds read low 0.985 | locus YER110C, active compounds read low 1.01 | locus YER111C, strain swi4, active compounds read low 0.995 | locus YER155C, strain BEM2 (second series), active compounds read low 1.01 | locus YER155C, strain BEM2, active compounds read low 1 | locus YER167W, strain BCK2, active compounds read low 1.02 | locus YFR010W, strain ubp6, active compounds read low 0.987 | locus YGL078C, strain dbp3, active compounds read low 1.02 | locus YGL086W, strain mad1, active compounds read low 1.04 | locus YGL167C, strain pmr1, active compounds read low 0.999 | locus YGL173C, strain kem1, active compounds read low 0.975 | locus YGL227W, strain vid30, active compounds read low 0.989 | locus YGL240W, strain doc1, active compounds read low 0.996 | locus YGL248W, strain PDE1, active compounds read low 1.01 | locus YGL253W, strain hxk2, active compounds read low 1.01 | locus YGR135W, strain pre9, active compounds read low 1 | locus YGR252W, strain gcn5, active compounds read low 0.991 | locus YHR013C, strain ard1, active compounds read low 0.95 | locus YHR027C, strain rpn1, active compounds read low 0.988 | locus YHR030C, strain SLT2, active compounds read low 1.02 and 0.976 | locus YHR079C, strain IRE1 (second series), active compounds read low 1.01 | locus YHR079C, strain IRE1, active compounds read low 0.993 | locus YHR094C, strain hxt1, active compounds read low 1.01 | locus YHR129C, strain ARP1, active compounds read low 1.03 | locus YHR142W, strain chs7, active compounds read low 0.915 | locus YHR200W, strain rpn10, active compounds read low 1.04 | locus YIL066C, strain RNR3, active compounds read low 1.04 | locus YIL073C, strain SPO22, active compounds read low 1.1 | locus YIL125W, strain kgd1, active compounds read low 1.01 | locus YIR030C, strain dcg1, active compounds read low 1.01 | locus YJL092W, strain hpr5, active compounds read low 0.97 | locus YJL095W, strain BCK1 (second series), active compounds read low 0.995 | locus YJL095W, strain BCK1, active compounds read low 1.03 and 1.01 | locus YJL115W, strain asf1, active compounds read low 0.957 | locus YJL129C, strain trk1, active compounds read low 0.959 | locus YJL134W, strain LCB3, active compounds read low 1.01 | locus YJL154C, strain vps35, active compounds read low 0.982 | locus YJL164C, strain tpk1, active compounds read low 0.972 | locus YJL166W, strain qcr8, active compounds read low 0.987 | locus YJL168C, strain set2, active compounds read low 1.03 | locus YJL187C, strain SWE1 (second series), active compounds read low 1.03 | locus YJL187C, strain SWE1, active compounds read low 0.994 | locus YJR043C, strain POL32, active compounds read low 1.03 | locus YJR066W, strain TOR1, active compounds read low 0.947 | locus YKL009W, strain mrt4, active compounds read low 1.12 | locus YKL068W, active compounds read low 1 | locus YKL085W, strain MDH1 (second series), active compounds read low 1.01 | locus YKL085W, strain MDH1, active compounds read low 1.01 | locus YKL160W, strain elf1, active compounds read low 0.965 | locus YKR001C, strain vps1, active compounds read low 1.03 | locus YKR026C, strain gcn3, active compounds read low 0.981 | locus YKR091W, strain srl3, active compounds read low 0.975 | locus YLL001W, strain dnm1, active compounds read low 0.986 | locus YLL026W, active compounds read low 0.989 | locus YLL041C, strain sdh2, active compounds read low 0.975 | locus YLR027C, strain aat2, active compounds read low 0.987 | locus YLR039C, strain RIC1, active compounds read low 1.09 | locus YLR058C, strain SHM2, active compounds read low 1.01 | locus YLR102C, strain apc9, active compounds read low 1.02 | locus YLR113W, strain HOG1, active compounds read low 1 | locus YLR221C, strain rsa3, active compounds read low 0.981 | locus YLR258W, strain gsy2, active compounds read low 0.999 | locus YLR262C, strain YPT6 (second series), active compounds read low 0.972 | locus YLR262C, strain YPT6, active compounds read low 1.1 | locus YLR268W, strain sec22, active compounds read low 1.05 | locus YLR320W, strain mms22, active compounds read low 1.01 | locus YLR330W, strain CHS5, active compounds read low 1.02 | locus YLR342W, strain FKS1 (second series), active compounds read low 1.06 | locus YLR342W, strain FKS1, active compounds read low 0.986 | locus YLR357W, strain rsc2, active compounds read low 1 | locus YLR370C, strain arc18, active compounds read low 0.979 | locus YLR371W, strain rom2, active compounds read low 1.03 | locus YLR384C, strain iki3, active compounds read low 0.996 | locus YLR418C, strain cdc73, active compounds read low 1.02 | locus YML016C, strain PPZ1, active compounds read low 1.01 | locus YML032C, strain rad52, active compounds read low 1.02 | locus YML120C, strain ndi1, active compounds read low 0.966 | locus YML124C, strain tub3, active compounds read low 1 | locus YMR058W, strain fet3, active compounds read low 0.968 | locus YMR078C, strain ctf18, active compounds read low 1.02 | locus YMR125W, strain sto1, active compounds read low 0.99 | locus YMR129W, active compounds read low 1.01 | locus YMR205C, strain PFK2, active compounds read low 1.01 | locus YMR223W, strain ubp8, active compounds read low 0.994 | locus YMR231W, strain pep5, active compounds read low 0.987 | locus YMR307W, strain GAS1, active compounds read low 1.11 | locus YNL067W, strain RPL9B, active compounds read low 1.01 | locus YNL071W, strain lat1, active compounds read low 0.983 | locus YNL183C, strain NPR1, active compounds read low 0.954 | locus YNL209W, strain ssb2, active compounds read low 0.983 | locus YNL233W, strain BNI4, active compounds read low 1.01 | locus YNL248C, strain rpa49, active compounds read low 0.912 | locus YNL250W, strain rad50, active compounds read low 1.01 | locus YNL271C, strain bni1, active compounds read low 1.03 | locus YNL298W, strain CLA4, active compounds read low 1.01 | locus YNL307C, strain MCK1, active compounds read low 1.02 | locus YNL322C, strain KRE1 (second series), active compounds read low 0.974 | locus YNL322C, strain KRE1, active compounds read low 1.02 | locus YNR049C, strain mso1, active compounds read low 0.987 | locus YNR052C, strain pop2, active compounds read low 1.02 | locus YOL006C, strain TOP1, active compounds read low 1.21 | locus YOL012C, strain htz1 1.07 | locus YOL147C, strain pex11, active compounds read low 1.01 | locus YOR001W, strain rrp6, active compounds read low 0.955 | locus YOR061W, strain CKA2, active compounds read low 1.02 | locus YOR069W, strain VPS5, active compounds read low 1.01 | locus YOR070C, strain gyp1, active compounds read low 0.989 | locus YOR080W, strain dia2, active compounds read low 0.999 | locus YOR083W, strain WHI5, active compounds read low 0.943 | locus YOR106W, strain vam3, active compounds read low 0.945 | locus YOR136W, strain idh2, active compounds read low 1.02 | locus YOR144C, strain elg1, active compounds read low 1.01 | locus YOR184W, strain ser1, active compounds read low 1.06 | locus YOR231W, strain MKK1, active compounds read low 1 | locus YOR265W, strain rbl2, active compounds read low 0.984 | locus YOR270C, strain vph1, active compounds read low 0.964 | locus YOR290C, strain snf2, active compounds read low 0.99 | locus YOR316C, strain cot1, active compounds read low 1.04 | locus YPL051W, strain arl3, active compounds read low 0.973 | locus YPL078C, strain atp4, active compounds read low 0.926 | locus YPL106C, strain sse1, active compounds read low 0.972 | locus YPL240C, strain hsp82, active compounds read low 0.976 | locus YPL241C, strain CIN2, active compounds read low 1.01 | locus YPL256C, strain CLN2, active compounds read low 0.973 | locus YPR119W, strain clb2, active compounds read low 1 | locus YPR141C, strain kar3, active compounds read low 1 | locus YPR163C, strain tif3, active compounds read low 1.02 | locus YPR167C, strain met16, active compounds read low 1.04 | strain wtn01, active compounds read low 1.07
